# Source: PubChem BioAssay AID588773 (The Scripps Research Institute Molecular Screening Center, 2011)
# The source made the active and inactive calls.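 The calls were made as follows: active = inhibition of plasma PAF acetylhydrolase at a set limit or more at 0.1 µM, with tenfold selectivity over all off-targets; inactive = inhibition below the limit or weaker selectivity.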
# Assay: pPAFAH inhibition and serine hydrolase selectivity, late-stage follow-up, selectivity assay for pPAFAH inhibitor project, biochemical, gel-based, FP-Rh fluorescence, mouse, HTS hit compounds (AID 588773)
# Details: gel-based competitive ABPP, proteome, MW 32 kDa protein, at 10 µM
row,SMILES,outcome
1,CCCCOC(=O)c1ccc(OC(=O)N2CCOCC2)cc1,inactive
2,O=C(CCCSc1ccc(Cl)cc1)Nc1cc(S(=O)(=O)N2CCOCC2)ccc1O,inactive
3,O=C(/C=C/c1cccs1)c1cc(Br)ccc1OC(=O)N1CCOCC1,inactive
4,O=C(Oc1ccc(-c2ccccc2)cc1)N1CCOCC1,inactive
5,O=C(Oc1nsnc1N1CCOCC1)N1CCOCC1,inactive
6,O=C(Oc1ccc(Oc2ccccc2)cc1)N1CCC(O)CC1,inactive
7,O=C(Oc1ccc(-c2ccccc2)cc1)N1CCCCC1,inactive
